Laboratory results as given in the supplement of paper PMC7595190.

Experiments:
Assay in all cases: CellTox Green cytotoxicity fluorescence relative to DMSO vehicle (fold of vehicle RFU); higher = more cell death (loss of membrane integrity), active = 2 or more
CMK = system: CMK
Method in brief: (§1)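 Single compounds from the Selleckchem apoptosis library were applied at final 0.01, 0.1 and 1 µM (0.1% DMSO vehicle) to MV4-11, CMK and Kasumi-1 cells seeded at 4.0 × 10^4 cells per well with CellTox Green reagent. After incubation at 37 °C, 5% CO2, fluorescence was read at 24, 48 and 72 h. Cytotoxicity, meaning loss of membrane integrity, is shown as fold of the DMSO vehicle signal.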

Kasumi-1 = system: Kasumi-1
Method in brief: as §1

MV4-11 = system: MV4-11
Method in brief: as §1

Measured: CellTox Green cytotoxicity fluorescence

CN1CCN(Cc2ccc(Nc3ncc(Cl)c(Nc4ccccc4S(=O)(=O)N(C)C)n3)cc2)CC1
inactive: CMK; 0.01 µM, 24 h 0.958 | CMK; 0.01 µM, 48 h 0.972 | CMK; 0.01 µM, 72 h 0.913 | CMK; 0.1 µM, 24 h 1.07 | CMK; 0.1 µM, 48 h 1.56 | CMK; 0.1 µM, 72 h 1.32 | CMK; 1 µM, 72 h 1.62 | Kasumi-1; 0.01 µM, 24 h 0.957 | Kasumi-1; 0.01 µM, 48 h 0.97 | Kasumi-1; 0.01 µM, 72 h 0.961 | Kasumi-1; 0.1 µM, 24 h 0.997 | Kasumi-1; 0.1 µM, 48 h 1.34 | Kasumi-1; 0.1 µM, 72 h 1.49 | Kasumi-1; 1 µM, 24 h 1.47 | Kasumi-1; 1 µM, 48 h 1.66 | Kasumi-1; 1 µM, 72 h 1.72 | MV4-11; 0.01 µM, 24 h 0.95 | MV4-11; 0.01 µM, 48 h 0.961 | MV4-11; 0.01 µM, 72 h 0.975 | MV4-11; 0.1 µM, 24 h 1.14 | MV4-11; 0.1 µM, 48 h 1.93 | MV4-11; 1 µM, 24 h 1.42
active: CMK; 1 µM, 24 h 2.06 | CMK; 1 µM, 48 h 2.42 | MV4-11; 0.1 µM, 72 h 2.27 | MV4-11; 1 µM, 48 h 2.4 | MV4-11; 1 µM, 72 h 2.55

CCS(=O)(=O)N1CCN(c2ccc(Nc3ncc(C(N)=O)c(NC4CC4)n3)cc2)CC1 [Cerdulatinib]
inactive: CMK; 0.01 µM, 24 h 0.961 | CMK; 0.01 µM, 48 h 0.986 | CMK; 0.01 µM, 72 h 0.983 | CMK; 0.1 µM, 24 h 0.961 | CMK; 0.1 µM, 48 h 1.07 | CMK; 0.1 µM, 72 h 0.888 | CMK; 1 µM, 24 h 1.13 | CMK; 1 µM, 48 h 1.64 | CMK; 1 µM, 72 h 1.34 | Kasumi-1; 0.01 µM, 24 h 0.959 | Kasumi-1; 0.01 µM, 48 h 0.983 | Kasumi-1; 0.01 µM, 72 h 1.01 | Kasumi-1; 0.1 µM, 24 h 0.98 | Kasumi-1; 0.1 µM, 48 h 1.06 | Kasumi-1; 0.1 µM, 72 h 1.07 | Kasumi-1; 1 µM, 24 h 0.928 | Kasumi-1; 1 µM, 48 h 1.08 | Kasumi-1; 1 µM, 72 h 1.15 | MV4-11; 0.01 µM, 24 h 0.937 | MV4-11; 0.01 µM, 48 h 0.94 | MV4-11; 0.01 µM, 72 h 0.941 | MV4-11; 0.1 µM, 24 h 0.942 | MV4-11; 0.1 µM, 48 h 0.965 | MV4-11; 0.1 µM, 72 h 0.965 | MV4-11; 1 µM, 24 h 0.949 | MV4-11; 1 µM, 48 h 1.07 | MV4-11; 1 µM, 72 h 1.11

C=CC(=O)N1CCC(Oc2cc3c(Nc4ccc(Cl)c(Cl)c4F)ncnc3cc2OC)CC1 [Poziotinib]
inactive: CMK; 0.01 µM, 24 h 1.02 | CMK; 0.01 µM, 48 h 1.01 | CMK; 0.01 µM, 72 h 1.02 | CMK; 0.1 µM, 24 h 1.03 | CMK; 0.1 µM, 48 h 1.02 | CMK; 0.1 µM, 72 h 1.02 | CMK; 1 µM, 24 h 0.999 | CMK; 1 µM, 48 h 1 | CMK; 1 µM, 72 h 0.915 | Kasumi-1; 0.01 µM, 24 h 0.992 | Kasumi-1; 0.01 µM, 48 h 0.982 | Kasumi-1; 0.01 µM, 72 h 0.982 | Kasumi-1; 0.1 µM, 24 h 1.03 | Kasumi-1; 0.1 µM, 48 h 1.02 | Kasumi-1; 0.1 µM, 72 h 1.02 | Kasumi-1; 1 µM, 24 h 0.994 | Kasumi-1; 1 µM, 48 h 1 | Kasumi-1; 1 µM, 72 h 1.04 | MV4-11; 0.01 µM, 24 h 0.975 | MV4-11; 0.01 µM, 48 h 0.986 | MV4-11; 0.01 µM, 72 h 0.988 | MV4-11; 0.1 µM, 24 h 1.02 | MV4-11; 0.1 µM, 48 h 1.02 | MV4-11; 0.1 µM, 72 h 1.03 | MV4-11; 1 µM, 24 h 1.01 | MV4-11; 1 µM, 48 h 1.03 | MV4-11; 1 µM, 72 h 1.09

Cc1c(C(=O)Nc2ccc(Oc3ccnc4[nH]cc(-c5ccccc5)c34)c(F)c2)c(=O)n(-c2ccc(F)cc2)n1C
inactive: CMK; 0.01 µM, 24 h 1.01 | CMK; 0.01 µM, 48 h 1.02 | CMK; 0.01 µM, 72 h 1.1 | CMK; 0.1 µM, 24 h 0.997 | CMK; 0.1 µM, 48 h 1.02 | CMK; 0.1 µM, 72 h 1.01 | CMK; 1 µM, 24 h 0.945 | CMK; 1 µM, 48 h 0.956 | CMK; 1 µM, 72 h 1.02 | Kasumi-1; 0.01 µM, 24 h 1.01 | Kasumi-1; 0.01 µM, 48 h 1.02 | Kasumi-1; 0.01 µM, 72 h 0.998 | Kasumi-1; 1 µM, 24 h 0.84 | Kasumi-1; 1 µM, 48 h 0.814 | Kasumi-1; 1 µM, 72 h 0.805 | MV4-11; 0.01 µM, 24 h 1.01 | MV4-11; 0.01 µM, 48 h 1.03 | MV4-11; 0.01 µM, 72 h 1.06 | MV4-11; 0.1 µM, 24 h 1.05 | MV4-11; 0.1 µM, 48 h 1.23 | MV4-11; 0.1 µM, 72 h 1.41 | MV4-11; 1 µM, 24 h 1.03 | MV4-11; 1 µM, 48 h 1.24 | MV4-11; 1 µM, 72 h 1.49

CC1(C)CCC(c2ccc(Cl)cc2)=C(CN2CCN(c3ccc(C(=O)NS(=O)(=O)c4ccc(N[C@H](CCN5CCOCC5)CSc5ccccc5)c(S(=O)(=O)C(F)(F)F)c4)cc3)CC2)C1 [Navitoclax]
inactive: CMK; 0.01 µM, 24 h 0.932 | CMK; 0.01 µM, 48 h 0.931 | CMK; 0.01 µM, 72 h 0.932 | CMK; 0.1 µM, 24 h 1.24 | CMK; 0.1 µM, 48 h 1.36 | CMK; 0.1 µM, 72 h 1.36 | CMK; 1 µM, 24 h 1.62 | Kasumi-1; 0.01 µM, 24 h 1.04 | Kasumi-1; 0.01 µM, 48 h 1 | Kasumi-1; 0.01 µM, 72 h 1.05 | Kasumi-1; 0.1 µM, 24 h 1.22 | Kasumi-1; 0.1 µM, 48 h 1.53 | Kasumi-1; 0.1 µM, 72 h 1.7 | Kasumi-1; 1 µM, 24 h 1.57 | MV4-11; 0.01 µM, 24 h 0.946 | MV4-11; 0.01 µM, 48 h 1.02 | MV4-11; 0.01 µM, 72 h 1.07 | MV4-11; 0.1 µM, 24 h 1.04 | MV4-11; 0.1 µM, 48 h 1.41 | MV4-11; 0.1 µM, 72 h 1.67 | MV4-11; 1 µM, 24 h 1.32
active: CMK; 1 µM, 48 h 2.39 | CMK; 1 µM, 72 h 2.07 | Kasumi-1; 1 µM, 48 h 2.07 | Kasumi-1; 1 µM, 72 h 2.11 | MV4-11; 1 µM, 48 h 2.56 | MV4-11; 1 µM, 72 h 2.63

CC[C@@]1(O)C(=O)OCc2c1cc1n(c2=O)Cc2cc3cc(O)ccc3nc2-1 [(S)-10-Hydroxycamptothecin]
active: CMK; 0.1 µM, 48 h 2.2 | CMK; 0.1 µM, 72 h 2.02 | MV4-11; 1 µM, 48 h 2.3 | MV4-11; 1 µM, 72 h 2.45
inactive: CMK; 0.01 µM, 24 h 0.964 | CMK; 0.01 µM, 48 h 1.06 | CMK; 0.01 µM, 72 h 1.19 | CMK; 0.1 µM, 24 h 1.56 | CMK; 1 µM, 24 h 0.988 | CMK; 1 µM, 48 h 1.01 | CMK; 1 µM, 72 h 0.878 | Kasumi-1; 0.01 µM, 24 h 0.962 | Kasumi-1; 0.01 µM, 48 h 0.972 | Kasumi-1; 0.01 µM, 72 h 0.997 | Kasumi-1; 0.1 µM, 24 h 0.972 | Kasumi-1; 0.1 µM, 48 h 1.07 | Kasumi-1; 0.1 µM, 72 h 1.27 | Kasumi-1; 1 µM, 24 h 0.98 | Kasumi-1; 1 µM, 48 h 1.23 | Kasumi-1; 1 µM, 72 h 1.59 | MV4-11; 0.01 µM, 24 h 1.01 | MV4-11; 0.01 µM, 48 h 1.35 | MV4-11; 0.01 µM, 72 h 1.89 | MV4-11; 0.1 µM, 24 h 1.09 | MV4-11; 0.1 µM, 48 h 1.65 | MV4-11; 0.1 µM, 72 h 1.93 | MV4-11; 1 µM, 24 h 1.27
